Assay results published in ChEMBL document CHEMBL1961873, “Compounds: GSK PKIS; Assays: Nanosyn kinase panel” (2012).

Tests used:
[1] = target: RAF proto-oncogene serine/threonine-protein kinase (Homo sapiens) (UniProt P04049); conditions: at 1 µM;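 also: values are the mean percent inhibition of CRAF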
[2] = target: T1, Interleukin-1 receptor-associated kinase 4 (Homo sapiens) (UniProt Q9NWZ3); conditions: at 0.1 µM
T1 sequence (whole entry): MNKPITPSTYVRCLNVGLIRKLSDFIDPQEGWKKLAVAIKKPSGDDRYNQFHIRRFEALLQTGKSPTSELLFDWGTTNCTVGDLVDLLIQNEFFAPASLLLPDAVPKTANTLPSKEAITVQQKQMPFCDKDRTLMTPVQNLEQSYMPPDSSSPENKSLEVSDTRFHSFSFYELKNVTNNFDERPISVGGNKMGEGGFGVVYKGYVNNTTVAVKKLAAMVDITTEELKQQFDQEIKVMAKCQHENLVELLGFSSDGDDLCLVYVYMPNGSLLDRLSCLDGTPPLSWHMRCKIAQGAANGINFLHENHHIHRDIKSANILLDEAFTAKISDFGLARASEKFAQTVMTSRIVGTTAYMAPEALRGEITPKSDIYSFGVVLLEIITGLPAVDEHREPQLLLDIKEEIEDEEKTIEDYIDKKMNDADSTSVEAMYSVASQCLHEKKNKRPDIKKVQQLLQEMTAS

[3] = target: T1, Interleukin-1 receptor-associated kinase 4 (Homo sapiens); conditions: at 1 µM
[4] = target: Leucine-rich repeat serine/threonine-protein kinase 2 (Homo sapiens) (UniProt Q5S007); conditions: at 0.1 µM
Chain of Leucine-rich repeat serine/threonine-protein kinase 2 (Homo sapiens) (Q5S007 whole entry): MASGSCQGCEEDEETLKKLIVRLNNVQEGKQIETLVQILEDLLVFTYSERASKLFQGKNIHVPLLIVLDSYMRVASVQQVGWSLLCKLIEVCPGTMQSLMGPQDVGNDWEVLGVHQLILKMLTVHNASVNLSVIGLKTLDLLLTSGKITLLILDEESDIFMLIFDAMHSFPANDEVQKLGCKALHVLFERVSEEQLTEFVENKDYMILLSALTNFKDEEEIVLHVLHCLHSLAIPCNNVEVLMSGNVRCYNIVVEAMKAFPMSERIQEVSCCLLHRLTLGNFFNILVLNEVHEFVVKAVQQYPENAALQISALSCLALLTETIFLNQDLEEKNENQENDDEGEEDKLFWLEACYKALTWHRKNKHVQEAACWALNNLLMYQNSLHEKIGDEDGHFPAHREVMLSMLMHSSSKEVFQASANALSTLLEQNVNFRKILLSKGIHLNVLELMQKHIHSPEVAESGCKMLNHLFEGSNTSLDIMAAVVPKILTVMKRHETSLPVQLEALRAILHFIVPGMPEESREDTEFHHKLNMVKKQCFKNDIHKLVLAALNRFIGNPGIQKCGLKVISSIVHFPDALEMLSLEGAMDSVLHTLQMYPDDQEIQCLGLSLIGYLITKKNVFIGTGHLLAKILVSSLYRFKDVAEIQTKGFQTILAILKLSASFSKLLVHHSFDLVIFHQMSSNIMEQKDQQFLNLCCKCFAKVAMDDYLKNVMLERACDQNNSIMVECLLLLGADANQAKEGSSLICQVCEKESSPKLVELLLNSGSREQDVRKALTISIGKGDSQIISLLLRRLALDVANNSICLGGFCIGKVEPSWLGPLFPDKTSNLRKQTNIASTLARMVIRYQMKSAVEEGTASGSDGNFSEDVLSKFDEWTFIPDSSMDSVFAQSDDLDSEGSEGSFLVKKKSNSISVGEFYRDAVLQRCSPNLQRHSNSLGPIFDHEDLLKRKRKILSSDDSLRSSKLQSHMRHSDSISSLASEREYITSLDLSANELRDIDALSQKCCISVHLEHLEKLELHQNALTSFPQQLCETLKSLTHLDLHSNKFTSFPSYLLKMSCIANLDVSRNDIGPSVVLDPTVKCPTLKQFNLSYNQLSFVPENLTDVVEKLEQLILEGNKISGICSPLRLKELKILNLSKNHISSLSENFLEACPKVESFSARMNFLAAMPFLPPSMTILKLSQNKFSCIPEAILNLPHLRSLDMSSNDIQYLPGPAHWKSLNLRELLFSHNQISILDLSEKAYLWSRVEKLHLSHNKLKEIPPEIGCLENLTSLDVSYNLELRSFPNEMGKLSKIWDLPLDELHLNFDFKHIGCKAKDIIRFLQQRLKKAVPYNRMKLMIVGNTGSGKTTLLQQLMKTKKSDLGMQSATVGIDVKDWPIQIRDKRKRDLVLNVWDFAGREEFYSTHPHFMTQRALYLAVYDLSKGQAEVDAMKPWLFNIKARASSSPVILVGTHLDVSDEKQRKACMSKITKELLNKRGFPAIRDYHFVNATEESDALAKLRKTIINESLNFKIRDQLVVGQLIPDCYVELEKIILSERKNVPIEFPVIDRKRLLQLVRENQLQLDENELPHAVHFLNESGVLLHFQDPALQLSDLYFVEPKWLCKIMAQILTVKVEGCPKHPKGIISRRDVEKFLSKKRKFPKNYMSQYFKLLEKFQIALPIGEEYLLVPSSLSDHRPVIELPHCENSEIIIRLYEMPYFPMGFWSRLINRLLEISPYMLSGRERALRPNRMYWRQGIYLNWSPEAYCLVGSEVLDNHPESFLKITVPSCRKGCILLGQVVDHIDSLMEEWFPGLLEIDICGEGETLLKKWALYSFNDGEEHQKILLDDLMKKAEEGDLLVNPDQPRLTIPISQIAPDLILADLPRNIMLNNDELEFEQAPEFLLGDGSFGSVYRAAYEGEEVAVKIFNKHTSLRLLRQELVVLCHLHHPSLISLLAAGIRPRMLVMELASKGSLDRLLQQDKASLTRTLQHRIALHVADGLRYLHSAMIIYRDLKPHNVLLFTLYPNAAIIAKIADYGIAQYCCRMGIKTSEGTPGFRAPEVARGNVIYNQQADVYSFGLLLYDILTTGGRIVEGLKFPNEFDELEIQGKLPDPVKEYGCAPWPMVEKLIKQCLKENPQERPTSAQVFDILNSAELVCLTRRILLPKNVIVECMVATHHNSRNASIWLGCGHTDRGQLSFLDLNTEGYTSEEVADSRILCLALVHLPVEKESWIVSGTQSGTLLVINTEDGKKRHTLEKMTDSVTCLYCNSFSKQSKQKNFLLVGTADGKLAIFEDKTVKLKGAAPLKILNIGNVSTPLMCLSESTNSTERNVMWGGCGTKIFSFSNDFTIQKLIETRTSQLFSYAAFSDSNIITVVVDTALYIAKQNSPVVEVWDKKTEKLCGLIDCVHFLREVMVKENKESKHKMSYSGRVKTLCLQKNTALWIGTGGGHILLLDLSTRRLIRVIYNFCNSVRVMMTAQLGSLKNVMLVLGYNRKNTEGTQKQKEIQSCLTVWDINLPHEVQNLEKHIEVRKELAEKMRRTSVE

[5] = target: Leucine-rich repeat serine/threonine-protein kinase 2 (Homo sapiens) (UniProt Q5S007); conditions: at 1 µM
[6] = system: Leucine-rich repeat serine/threonine-protein kinase 2 (Homo sapiens), Q5S007 [G2019S]; conditions: at 0.1 µM
Chain of Leucine-rich repeat serine/threonine-protein kinase 2 (Homo sapiens), Q5S007 [G2019S] (Q5S007 whole entry G2019S): as the sequence (Q5S007 whole entry) above, with G2019S counted along it

[7] = system: Leucine-rich repeat serine/threonine-protein kinase 2 (Homo sapiens), Q5S007 [G2019S]; conditions: at 1 µM

Chain of RAF proto-oncogene serine/threonine-protein kinase (Homo sapiens) (P04049 whole entry): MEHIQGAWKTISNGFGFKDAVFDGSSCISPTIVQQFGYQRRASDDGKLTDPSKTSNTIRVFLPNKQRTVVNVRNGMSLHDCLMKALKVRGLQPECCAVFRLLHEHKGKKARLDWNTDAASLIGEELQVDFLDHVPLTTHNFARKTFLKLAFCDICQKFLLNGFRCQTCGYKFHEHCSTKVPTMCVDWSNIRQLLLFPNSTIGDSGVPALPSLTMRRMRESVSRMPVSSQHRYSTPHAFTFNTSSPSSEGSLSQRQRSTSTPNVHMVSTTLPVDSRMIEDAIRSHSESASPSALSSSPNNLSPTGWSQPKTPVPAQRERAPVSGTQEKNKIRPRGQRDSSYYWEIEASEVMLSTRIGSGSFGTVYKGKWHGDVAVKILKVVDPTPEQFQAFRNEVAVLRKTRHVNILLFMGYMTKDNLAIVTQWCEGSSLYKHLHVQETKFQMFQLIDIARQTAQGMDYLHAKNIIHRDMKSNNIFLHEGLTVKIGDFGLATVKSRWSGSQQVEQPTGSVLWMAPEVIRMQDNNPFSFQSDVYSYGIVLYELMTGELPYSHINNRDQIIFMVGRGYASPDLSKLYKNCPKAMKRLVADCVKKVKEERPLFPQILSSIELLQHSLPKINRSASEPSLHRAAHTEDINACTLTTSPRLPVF

| SMILES | inhibition [1] [%] | inhibition [2] [%] | inhibition [3] [%] | inhibition [4] [%] | inhibition [5] [%] | inhibition [6] [%] | inhibition [7] [%] |
| --- | --- | --- | --- | --- | --- | --- | --- |
| CCn1c(-c2nonc2N)nc2c(C#CC(C)(C)O)ncc(OC[C@@H]3CCCN3)c21 | 0.33 | 0.18 | 0.53 | 0.96 | 7.88 | 2.98 | 12.5 |
| NC(=O)c1sc(-n2cnc3cc(C(F)(F)F)ccc32)cc1OCc1ccccc1Br | 5.05 | 0.4 | 1.13 | 3.39 | 6.23 | 3.66 | 6.47 |
| CCn1c(-c2nonc2N)nc2c(C#CC(C)(C)O)ncc(OCC3CCNCC3)c21 | 1.08 | -1.36 | 1.24 | -2.92 | 5 | 1.31 | 16.7 |
| COc1cc2c(cc1Nc1nc(Nc3ccsc3C(N)=O)c3cc[nH]c3n1)N(C(=O)CN(C)C)CCC2 | -4.6 | -1.66 | -1.26 | 80.8 | 86.2 | 63 | 61.2 |
| COc1cc(C=NNc2ncnc3c2cnn3Cc2ccccc2)ccc1O | 8.55 | 1.48 | -1.52 | -2.34 | 3.59 | 1.06 | 10.1 |
| NS(=O)(=O)c1ccc(-c2ccc3c(NC(=O)C4CC4)n[nH]c3c2)cc1 | 9.01 | -1.93 | 1.48 | 2.77 | 2.56 | 3.47 | 7.51 |
| CCn1c(-c2nonc2N)nc2c(C#CCN)ncc(OCCCN)c21 | 1.98 | 1.9 | -2 | 3.78 | 5.71 | 4.23 | 12.1 |
| COc1cccc(-n2ncc3c(N/N=C/c4ccncc4)ncnc32)c1 | 3.93 | 2.61 | 4.07 | 4.32 | 16.6 | 7.97 | 37.4 |
| Cc1cc(-c2ccco2)cc(C)c1/C=C/c1cncc(-c2nn[nH]n2)c1 | -5.34 | -0.17 | -0.12 | 4.45 | 8.02 | 5.52 | 5.78 |
| CCn1c(-c2nonc2N)nc2c(C#CC(C)(C)O)nc(O[C@@H](CN)c3ccccc3)cc21 | -0.12 | 2.57 | -0.97 | 1.02 | 12.4 | 5.6 | 35.9 |
| Fc1ccc(-c2ncn(C3CCNCC3)c2-c2ccnc(Oc3ccccc3)n2)cc1 | 1.07 | 0.54 | 0.35 | -5.14 | -7.49 | -2.28 | -0.98 |
| Nc1nonc1-c1nc2cnccc2n1C1CCCCC1 | 13.7 | 2.08 | -1.3 | 4.67 | 20 | 9.49 | 45.5 |
| NS(=O)(=O)c1ccc(N/C=C2\C(=O)Nc3ccc4ncsc4c32)cc1 | 0.21 | 1.82 | 2.58 | 17.8 | 58.6 | 29.4 | 58.9 |
| COc1cccc(COc2cc(-n3cnc4ccccc43)sc2C(N)=O)c1 | 0.06 | -1.12 | -1.16 | 2.35 | 14.6 | 5.15 | 31.2 |
